# Screening data (PubChem)
# Candida biofilm – clotrimazole potentiators killing Candida biofilms, primary screen, with clotrimazole, Alamar Blue. inhibition, % at 6 µM. AID 834, 2007. C. albicans biofilm + clotrimazole. actives 0.14% (n = 85,000);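 active = inhibition above 20%; inactive = inhibition below 20%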;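 note: preformed 24 hr biofilms exposed to compound for 48 hr; 0% = biofilm without compound and 100% = blank killed by clotrimazole plus chlorhexidine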
# PLAP act – PLAP enzyme activators, biochemical, luminescence, HTS; Alkaline phosphatase, placental type (Homo sapiens), P05187; purified PLAP enzyme, luminescent substrate read-out; active compounds read high; activation fold at 20 µM; actives 1.2% (n = 96,000); AID 696, 2007; in the data active = activation fold above about 2
# hDAT+cocaine – changed hDAT dopamine uptake under cocaine IC80, either direction, primary screen, cocaine antagonist project, cell-based, LLC-PK1 hDAT, [14C]-dopamine uptake, MLSMR | LLC-PK1 hDAT cells, [14C]-dopamine uptake with cocaine IC80; actives deviate in either direction | AID 449768, 2010 | Sodium-dependent dopamine transporter (Homo sapiens), Q01959 | B-score at 10 µM | actives 1.3% (n = 110,000);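 active = Z score or B-score, a plate-position-corrected score, falls beyond the plate's 99.7% confidence bounds, in either direction; inactive = both scores lie inside the 99.7% bounds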;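 note: scored against the spread of the other compound wells on the same plate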
# Target sequence (Q01959 whole entry, looked up): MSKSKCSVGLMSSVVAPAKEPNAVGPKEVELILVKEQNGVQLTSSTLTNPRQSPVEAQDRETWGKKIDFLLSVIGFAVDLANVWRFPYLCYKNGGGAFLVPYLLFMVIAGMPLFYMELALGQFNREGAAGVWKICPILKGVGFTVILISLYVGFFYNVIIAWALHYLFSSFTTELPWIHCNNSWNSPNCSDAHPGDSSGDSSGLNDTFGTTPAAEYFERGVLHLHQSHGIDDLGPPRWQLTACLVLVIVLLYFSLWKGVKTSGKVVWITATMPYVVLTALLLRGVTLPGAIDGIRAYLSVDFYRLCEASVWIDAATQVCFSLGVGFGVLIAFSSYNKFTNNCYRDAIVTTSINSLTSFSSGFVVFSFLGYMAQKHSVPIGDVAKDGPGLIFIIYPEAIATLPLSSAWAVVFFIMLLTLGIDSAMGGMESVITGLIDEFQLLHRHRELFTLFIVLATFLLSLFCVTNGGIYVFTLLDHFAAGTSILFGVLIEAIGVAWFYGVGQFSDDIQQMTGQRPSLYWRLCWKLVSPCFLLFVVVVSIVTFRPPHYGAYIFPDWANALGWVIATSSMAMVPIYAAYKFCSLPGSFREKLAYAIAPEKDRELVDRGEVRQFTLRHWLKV
# D1 mod – D1 CRE-luciferase signal change, two-sided – cell-based, HEK293 D1, dopamine EC30, D1 allosteric modulator project, primary screen; actives 5.9% (n = 58,000); D(1A) dopamine receptor (Homo sapiens), P21728; B-score at 10 µM; dopamine EC30 potentiation; actives deviate in either direction;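 active = luminescence count or its row- and column-corrected plate score outside the 99.7% band of the plate's sample wells, on either side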
# TNAP act mid DEA – human TNAP enzyme activators, primary screen, biochemical, luminescent, intermediate phosphate acceptor level | purified TNAP, CDP-star luminescence, 100 mM DEA, 30 min; active compounds read high; scale: 0 levamisole-inhibited, 1 vehicle-only enzyme | 64,000 tested, under 10 active | AID 813, 2007 | activation factor at 20 µM | Alkaline phosphatase, tissue-nonspecific isozyme (Homo sapiens), P05186;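 active = activation factor of at least 2 at 20 µM, relative to controls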
# HePTP inh – inhibitors of human HePTP phosphatase, primary screen, biochemical, absorbance, leukemia target; Tyrosine-protein phosphatase non-receptor type 7 (Homo sapiens), P35236; recombinant HePTP phosphatase activity, OD absorbance; inhibition, % at 20 µM; actives 0.64% (n = 110,000); AID 521, 2006; in the data active = inhibition above about 50%;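 note: plate controls were vehicle for no effect and reference inhibitor for full effect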
# D1 PAM confirm – D1 receptor positive allosteric modulators, retest, confirmation, cell-based, HEK293 D1, CRE-luciferase, duplicate; actives 88% (n = 2,200); shares compounds with D1 mod; luminescence at 10 µM; dopamine EC30 potentiation; active compounds read high; AID 642, 2007;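 active = luminescence in either of two replicates above the same-plate mean plus 3 SD of the low-dose dopamine control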
# D1 no dopamine – D1 receptor agonism without dopamine, confirmation, mechanism study for D1 allosteric modulator project, cell-based, HEK293 D1, CRE-luciferase, secondary assay 1; shares compounds with D1 mod; luminescence, no dopamine; active compounds read high; luminescence at 10 µM; actives 0.8% (n = 1,900); in the data active = luminescence above about 3900
# Isoprot counter – alters isoproterenol CRE-luciferase response in HEK293 cells | shares compounds with D1 mod | HEK293 D1 CRE-luciferase, isoproterenol EC30 counter-screen; active compounds read high | luminescence at 10 µM | actives 63% (n = 2,200) | AID 647;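 active = luminescence in either replicate above plate mean of wells with a partly effective reference agonist dose plus 3 SD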;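 note: isoproterenol raises cAMP through native beta-adrenoceptor Gs so signal bypasses D1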
# * marks the source's active call; other numbers are inactive results; / = no result given. This excerpt belongs to a sample that is enriched for hits.
SMILES,Candida biofilm,PLAP act,hDAT+cocaine,D1 mod,TNAP act mid DEA,HePTP inh,D1 PAM confirm,D1 no dopamine,Isoprot counter
CCCN(CCC)CCCNC(=O)/C=N\O,/,/,/,/,/,-3,/,/,/
Cc1cc2n(n1)C(c1sccc1C)Nc1ccccc1-2 (stereo not drawn),12,1.3,-0.13,8.4*,1,-4,9040*,/,2616*
O=S(=O)(NCc1ccc2c(c1)OCO2)c1cccs1,/,/,/,/,/,2,/,/,/
NC(=O)c1cc2ccc(O)cc2oc1=NCc1ccccc1,/,/,1.5,/,0.9,7,/,/,/
COc1cc2c(cc1OC)C(c1ccc(N(C)C)cc1)CC(=O)N2 (stereo not drawn),7,1.2,0.35,0.66,0.9,1,/,/,/
CC(=O)c1ccc(NC(=O)c2noc3c2CCCCC3)cc1,6,0.9,/,-2.1,0.9,-1,/,/,/
COc1ccc(OC)c(C2C=C(c3ccc(C)c(C)c3)Nc3nnnn32)c1 (stereo not drawn),9,1.1,2.2,3.9*,0.9,4,6516*,1816,2604
CN1CCN(c2nc(-c3ccccc3)c3cc(Cl)ccc3n2)CC1,9,1.3,0.88,5*,0.9,15,11380*,1508,2660
COc1ccc(Nc2ncc3c(n2)CC(c2ccc(C)cc2)CC3=O)cc1 (stereo not drawn),4,1.1,0.25,/,/,/,/,/,/
N#Cc1c(-c2ccccc2Cl)cc(C2CC2)nc1N,-3,1,-0.63,15*,0.9,4,20296*,1408,4128*
COc1ccc(-n2ncc3c(NC(C)C)ncnc32)cc1,/,0.9,1.1,-4,0.8,-5,/,/,/
COc1ccc(-c2csc(NC(CO)c3nc4ccccc4n3CCOCCO)n2)cc1 (stereo not drawn),/,/,1.9,/,/,/,/,/,/
CC(Sc1nc(N(C)C)nc(N2CCOCC2)n1)C(=O)Nc1ccccc1 (stereo not drawn),6,0.9,0.42,4.8*,1,6,9356*,1600,3700*
Cc1ccc(CN2CCN(/N=C/c3cccc(F)c3)CC2)cc1,/,/,/,/,/,5,/,/,/
CC(C)(C)c1ccc(C(=O)NNC(=O)c2ccco2)cc1,/,/,/,/,/,-15,/,/,/
O=C(CC1S/C(=N\N=C\c2ccccc2)NC1=O)Nc1ccccc1Br (stereo not drawn),/,/,/,/,/,-2,/,/,/
CCOC(=O)CSc1nnc(-c2ccco2)n1-c1ccc(C)cc1,1,0.9,0.016,4.3*,0.9,3,5532,/,2988*
COc1ccc(CN(C(=O)c2ccco2)c2ccc(C)cc2)cc1OC,4,1.6,0.77,10*,0.9,7,22164*,1620,3716*
COc1cccc(C2CC(c3cccc(Br)c3)n3nc(N)nc3N2)c1 (stereo not drawn),1,1.1,-1.3,9.3*,1,-10,12600*,1776,4148*
Cc1ccc(-n2c(C)cc(/C=N/NC(=O)CN3CCOCC3)c2C)cc1C,/,/,/,/,/,-6,/,/,/
CC(C)Cc1cc(-c2ccco2)c(C#N)c(N)n1,5,0.9,/,28*,0.9,-2,29116*,1732,4780*
CCC(C)Sc1nc2c(cnn2-c2ccccc2)c(=O)[nH]1 (stereo not drawn),2,1.4,-0.0018,12*,0.9,-1,13072*,1680,3576*
C(=N\c1nc2ccccc2n1CCN1CCOCC1)/c1ccc2c(c1)OCO2,/,/,/,/,/,2,/,/,/
O=C(CC1S\C(=N/N=C/C=C/c2ccccc2)NC1=O)Nc1ccc(Cl)cc1 (stereo not drawn),/,/,/,/,/,8,/,/,/
N#Cc1ccc(-c2ccccc2)[nH]c1=S,/,/,/,/,/,8,/,/,/
SMILES,Candida biofilm,PLAP act,hDAT+cocaine,D1 mod,TNAP act mid DEA,HePTP inh,D1 PAM confirm,D1 no dopamine,Isoprot counter
CCCn1c2ccccc2c2nc3ccccc3nc21,-1,0.9,-0.015,5.7*,0.8,3,12892*,1720,3272*
O=C(Nc1ccc(OC(F)(F)F)cc1)c1cccc2c(Br)cccc12,/,/,/,/,/,0,/,/,/
CCC(=O)N1CCc2cc(Br)cc(S(=O)(=O)N3CCCCCC3)c21,4,/,-0.0079,1,0.9,-5,/,/,/
Nc1c(S(=O)(=O)c2cccs2)c2nc3ccccc3nc2n1CC1CCCO1 (stereo not drawn),7,1.1,-0.51,5.9*,0.8,8,12068*,1576,3268*
COc1cc(C2c3c(-c4cc(C)cc(C)c4O)n[nH]c3C(=O)N2CCCO)cc(OC)c1OC (stereo not drawn),7,2.1*,0.058,-0.0027,1.1,-2,/,/,/
CSc1nc(NC(C)(C)C)nc(N2CCOCC2)n1,/,/,-1.8,15*,0.9,8,15276*,1464,4000*
CCSc1nnc(-c2cccc(S(=O)(=O)N(C)C)c2)n1-c1cc(OC)ccc1OC,5,1.7,0.14,0.6,0.9,2,/,/,/
Cc1ccc(S(=O)(=O)Oc2ccc(/C=C3\SC(=S)NC3=O)cc2)cc1,/,/,/,/,/,40,/,/,/
O=C1C(=O)N(CC2CCCO2)C(c2ccc(F)cc2)/C1=C(/O)c1ccccc1 (stereo not drawn),/,/,/,/,/,-6,/,/,/
COc1nc(Nc2ccc(O)cc2)nc(OC(C(F)(F)F)C(F)(F)F)n1,6,0.9,-0.74,6.2*,1.1,-16,13552*,/,3172*
Cc1cccc(N2CCN(C(=O)C3CCN(S(=O)(=O)c4cccc5nsnc45)CC3)CC2C)c1 (stereo not drawn),5,1.5,-0.97,0.069,0.9,3,/,/,/
CCN(CC)C(=O)CSc1nc2ccccc2c(=O)n1-c1ccccc1OC,6,1.6,1.9*,/,0.9,5,/,/,/
COc1ccc(N2CCN(CCNC(=O)CCCn3c(=O)[nH]c4cc(Cl)ccc4c3=O)CC2)cc1,/,1.3,-1.1,-2,1,10,/,/,/
CN(C)S(=O)(=O)N1CCN(C(=O)c2cccc(Br)c2)CC1,-1,0.9,-1.1,/,/,/,/,/,/
COc1ccc(Cl)cc1NC(=O)C1=C(C)NC(=S)NC1c1cccs1 (stereo not drawn),/,/,/,/,/,-1,/,/,/
COc1ccc(-n2nc3ccccc3n2)cc1,12,0.9,0.31,3.2*,0.9,2,10504*,1592,2764
CC(=O)n1c2ccccc2c2nc(NC(C)C)sc21,7,0.7,0.77,6.4*,0.9,4,8636*,1696,3344*
